Drawing on PubChem BioAssay AID1259343 (VanderVen Lab, College of Veterinary Medicine, Cornell …, 2017), this text covers inhibition for 109 compounds.

The structures appear in SMILES notation. The whole screen tested about 6,200 compounds, of which about 2,900 (47%) were called active. So high a share suggests a set chosen from earlier hits. The list shows a part of the results. Unmarked numbers belong to inactive results. No stated cut-off is given here; in the data, active means inhibition above about 50%; inactive means the rest.

The nature of this assay: Mycobacterium tuberculosis growth inhibition, primary screen (AID 1259343). Conditions: inhibition: at 10 µM, active compounds read high; outcome: 10 uM.
`O=C(CSc1nn(-c2ccc(F)cc2)c(=S)s1)Nc1cc(F)ccc1F`: the inhibition (usually the change of the read-out against control, counted positive when it falls) was -1.19%. On to `COc1ccc(N=C(Nc2ccc(OC)cc2)SC)cc1`, for which the inhibition is 74.3% (active).

As to `CC(C)(C)c1cc(C(c2ccncc2)N2CCOCC2)cc(C(C)(C)C)c1O` (centres undefined), the inhibition was 94.5% (active). As to `COc1ccc(-n2nnc3c(SCC(N)=O)ncnc32)cc1`, the inhibition is 14.3%. As for `Cc1sc2ncnc(NC3CCCCC3C)c2c1C` (centres undefined), the inhibition is 84.5% (active). Regarding `CCCCOC(=O)c1ccc(N/C=C(\C#N)c2nc(C3CC3)cs2)cc1`, the inhibition was 79.1% (active).

For the compound `Cc1ccc(C(=O)Nc2ccc(CN3CCN(C)CC3)c(C(F)(F)F)c2)cc1C#Cc1cnc2cccnn12`, the inhibition is 62.5% (active). With `O=C(Nc1nc(-c2nc3ccccc3s2)cs1)c1ccc([N+](=O)[O-])o1`, the inhibition is -46.3%. `CC1CN(C(=O)c2ccc(NC(=O)C3CC3)cc2)c2ccccc2O1` (centres undefined): the inhibition was 87.7% (active).

For the compound `CC(C)Cc1noc(-c2ccc(-c3ccc4c(c3)OCCO4)nc2)n1`, the inhibition is 3.86%. Turning to `CCc1cc(=O)[nH]c(-n2nc(C)cc2NC(=O)c2ccc(Br)o2)n1`, the inhibition was 101% (active). Consider `O=S(=O)(CCNc1ccc(Br)cc1)c1ccc(Cl)cc1`, for which the inhibition is 93.3% (active). With `O=c1cc(-c2ccccc2)nc2sc(Br)nn12`, the inhibition is 102% (active).

As to `COCCNC(=O)c1cc(-c2ccc(Cl)cc2)on1`, the inhibition was 60% (active). Consider `CCOc1ccc(OCCCOc2ccccc2OC)cc1`, for which the inhibition was 9.51%.

As to `Cc1ccc(N=Cc2c(Nc3ccccc3)nc3c(C)cccn3c2=O)cc1`, the inhibition is -12%. For `O=C(Cc1ccc(Br)cc1)NC1CCCC1`, the inhibition was 82.1% (active). Regarding `N#Cc1ncn(CC(=O)Nc2ccc(OC(F)F)c(Cl)c2)n1`, the inhibition is 73.2% (active). Under `O=C(Cc1coc(-c2ccccc2)n1)NC1CCCC1` stands 21.1%; under `CCCCCC(=O)NN=Cc1ccc([N+](=O)[O-])cc1`, 100% (active); under `CC(C)Oc1cccc(C(=O)C2CCCN(C(=O)/C=C/c3cccs3)C2)c1` (centres undefined), -2.95%. Take `COc1cc(NC(=O)c2ccc3c(c2)NC(=O)CS3)cc(OC)c1`: the inhibition is 62.6% (active). As to `CCC(O)c1ccc(OCCCC(C)(C)C#N)cc1` (centres undefined), the inhibition is 90.6% (active). As for `Cc1ccc(-c2cc(C(=O)N(CCN(C)C)Cc3ccccc3)n(-c3ccccc3)n2)cc1C`, the inhibition was 27.2%. `Cc1ncsc1CCC(=O)N1CCC(C(=O)Nc2cccc(-c3ccco3)c2)CC1`: the inhibition was 86.6% (active). `COc1ccc(-c2nc(CN3CCN(c4nc5ccccc5s4)CC3)c(C)o2)c(OC)c1`: the inhibition was 15.8%. With `COc1ccccc1OS(=O)(=O)CCS(=O)(=O)c1ccc(Cl)cc1`, the inhibition is 33.8%. As for `O=C(NC1CCCC1)c1ccc(Br)o1`, the inhibition was -20.8%. For the compound `CN(C1CCCCC1)S(=O)(=O)c1ccc2ccccc2c1`, the inhibition is 38.7%.

As to `COc1ccc(F)cc1-c1csc(-c2ccc(NC(=O)C3CC3)cc2)n1`, the inhibition is 71.9% (active).

Turning to `O=[N+]([O-])c1ncc[nH]1`, the inhibition was 43.1%.

Regarding `CCc1c(C)nc(-n2nc(C)cc2NC(=O)Cc2ccc([N+](=O)[O-])cc2)[nH]c1=O`, the inhibition was 78.5% (active). In the case of `Cn1cnnc1SCC(=O)Nc1ccc2c(c1)CCC2`, the inhibition is -17.5%.

With `Clc1cnc(NN=Cc2cccs2)c(Cl)c1`, the inhibition was -11.6%.

As to `CCOC(=O)C(CC)Sc1ncnc2c1nnn2-c1ccc(F)cc1` (centres undefined), the inhibition is 36.5%. As to `CCCOc1ccc2c(c1)OCC(C(=O)Nc1cnn(C)c1)=C2`, the inhibition was -4.68%. Regarding `CCOC(=O)CSc1ccc(NC(=O)c2ccc(C)cc2)nn1`, the inhibition is 93.7% (active).

As for `CCc1ccc(N2C(=O)C3N=NN(Cc4ccccc4)C3C2=O)cc1` (centres undefined), the inhibition is 93.5% (active). For the compound `OCC1(CCc2ccccc2)CCCN(Cc2cc3ccccc3o2)C1` (centres undefined), the inhibition was 23.5%. With `O=C(O)c1c[nH]c2c(Cl)c(Cl)ccc2c1=O`, the inhibition was 81.6% (active).

On to `O=C(CCc1ccccc1)N1CCN(c2ccc(O)cc2)CC1`, for which the inhibition is 78.6% (active).

As for `O=C(Nc1ccc([N+](=O)[O-])cc1)c1ccc(Br)s1`, the inhibition was 91.6% (active).

On to `CCc1cc(=O)[nH]c(-n2nc(C)cc2NC(=O)c2ccccc2[N+](=O)[O-])n1`, for which the inhibition was 101% (active). For `CCc1c(C)nc(-n2nc(C)cc2NC(=O)c2cccc3ccccc23)[nH]c1=O`, the inhibition is 100% (active). Next, `Cc1cc(NC(=O)C(C)Oc2ccccc2)n(-c2nc3c(c(=O)[nH]2)CCC3)n1` (centres undefined): 100% (active); `O=c1cc(CSc2cccc[n+]2[O-])c2c(ccc3ccccc32)o1`: 102% (active); `CCN(CC)c1ccc(/C=C2\SC(=S)N(Cc3ccccc3)C2=O)c(O)c1`: -15.2%. Take `N#Cc1ccc([N+](=O)[O-])c(O)c1`: the inhibition is 77.2% (active). Take `Cc1ccc(-c2cnn3c(-n4nc(C)cc4C)cc(C)nc23)cc1`: the inhibition was 47.1%. For the compound `Brc1cccc(N2CCC(CNc3ncccn3)C2)c1` (centres undefined), the inhibition is 90.2% (active). Consider `CC1Cc2cc(-c3cc(CO)no3)ccc2O1` (centres undefined), for which the inhibition is -11.9%. In the case of `COc1ccc(NC(=O)CSc2nc(CC(=O)NCCC3=CCCCC3)cs2)cc1`, the inhibition was 86.3% (active). Next, `CN(Cc1cccnc1)C(=O)c1cc(COc2ccc(F)c(F)c2)on1`: 60.5% (active); `Fc1ccc(Nc2nc3cc(Cl)ccc3o2)cc1Cl`: -2.2%.

On to `CC1Cc2ccccc2N1Sc1ccc([N+](=O)[O-])cc1` (centres undefined), for which the inhibition is 58.6% (active). Regarding `Brc1ccc(Oc2nnc(-c3ccccc3)s2)cc1`, the inhibition was 43.2%. Next, `O=C(NC1CCC(c2ccccc2)CC1)c1n[nH]c2ccccc12` (centres undefined): 25.1%. Turning to `N#Cc1cc(F)c(NCc2ccc(F)cc2)c(F)c1`, the inhibition was 69.3% (active). In the case of `CCN1C(=Cc2ccc3cc(C)ccc3[n+]2CC)Sc2ccccc21`, the inhibition is 56.1% (active). Under `COc1cccc(-c2cc(CC(=O)NC3CCCC3)no2)c1` stands 19.6%; under `Fc1ccc(-n2nnc3c(SCc4cccc(F)c4)ncnc32)cc1`, -31.5%; under `Clc1ccccc1Cc1noc(CN2CCN(Cc3ccccc3)CC2)n1`, 51.2% (active). In the case of `c1cc2c(c(-c3cccc4[nH]ccc34)c1)CCNC2`, the inhibition is 73.2% (active).

Consider `Oc1ccc(Br)cc1C=NNc1ccc(F)cc1F`, for which the inhibition is 58.9% (active). Turning to `Cc1nc(NC(=O)C2CC2)sc1Cc1ccccc1Cl`, the inhibition is 32.1%. `COc1ccc(Cl)c2sc(N(CCCN(C)C)C(=O)Cc3ccccc3)nc12`: the inhibition was 69.2% (active).

For `Cc1ccn2c(=O)nc(SCc3ccc(Cl)cc3Cl)nc2c1`, the inhibition was 31.1%. Consider `CN(Cc1ccc(-n2cccn2)cc1)S(=O)(=O)c1cccs1`, for which the inhibition is 10.7%.

For the compound `Cn1nnc2c(Nc3ccc(Nc4ccccc4)cc3)ncnc21`, the inhibition was 9.73%. Turning to `CCCn1ncc(CN2CCOC(c3ccc(Cl)c(Cl)c3)C2)c1C` (centres undefined), the inhibition was 7.23%. For the compound `Cc1ccc(/C=N\Nc2nc(-c3ccc4c(c3)OCCO4)cs2)cc1`, the inhibition is -51.4%. Regarding `CCc1ccc(-c2cc(C(=O)N=Nc3c(O)[nH]c4ccccc34)[nH]n2)cc1`, the inhibition was 18.3%. As for `C=C(C)C1Cc2c(ccc(C(=O)O)c2O)O1` (centres undefined), the inhibition is 48.9%. Under `CCOc1cc(C=Nn2c(C)csc2=NC(C)C)ccc1O` stands 18.4%; under `CC(C)(C)c1ccc(OCCCC(=O)NCc2cn[nH]c2)cc1`, 88% (active); under `Cc1cc(C)nc(Nc2cccc(OCc3nc(-c4cccs4)no3)c2)n1`, 29.2%. Under `COc1cccc(OCc2n[nH]c(=S)o2)c1` stands 79.7% (active); under `Cn1c(=NC(=O)c2ccc3ccccc3n2)sc2ccccc21`, 45.5%; under `O=C1/C(=C/c2cccs2)C(c2cccs2)Oc2ccccc21` (centres undefined), 33%.

For the compound `c1ccc(Cn2nnc3c(Sc4ncco4)ncnc32)cc1`, the inhibition was 68.9% (active).

On to `CCc1cc(=O)[nH]c(-n2nc(C)cc2NC(=O)C2CC2)n1`, for which the inhibition is 101% (active). In the case of `O=C1c2ccccc2C(=O)c2c1ccc(O)c2O`, the inhibition was 101% (active). Regarding `COc1ccc(CC(N)c2csc(Nc3cc(Oc4ccccc4)ncn3)n2)cc1` (centres undefined), the inhibition was 56.6% (active). Next, `Cc1nc(SCc2ccc(C(=O)O)cc2)nc(N2CCN(C/C=C/c3ccccc3)CC2)c1C`: 5.19%; `CN(C)c1ccc2cc(NC(=O)C3CC(=O)N(C4CCCC4)C3)ccc2n1` (centres undefined): 87.7% (active). As to `Cc1ccc(NS(=O)(=O)c2ccc(F)cc2[N+](=O)[O-])c(F)c1`, the inhibition is 50.2% (active).

Turning to `CC(C)COc1ccc(NC(=O)c2ccnnc2)cc1Cl`, the inhibition is 50.1% (active). Next, `O=S(=O)(Nc1ccc(N2CCCC2)c(F)c1)c1cc(F)cc(F)c1`: 56.4% (active); `Cc1cccc(-c2nc3c(NCc4ccccc4)nccc3[nH]2)c1`: 68.2% (active). `O=C(O)C1CCCN1S(=O)(=O)c1cccs1` (centres undefined): the inhibition was -0.47%. With `O=c1[nH]nc(-c2ccccc2O)n1-c1ccc(Br)cc1`, the inhibition is -5.57%. Take `Cc1ccc(C(=O)N2CCC(c3ccc(F)cc3)CC2)s1`: the inhibition is 33.5%. `c1ccc(-c2ccc(-c3nccn3CCn3ccnc3)s2)cc1`: the inhibition was -34.9%. For `CCOC(=O)c1ccc(NC(=O)c2cc3cc([N+](=O)[O-])ccc3oc2=N)cc1`, the inhibition is 62.9% (active). Under `O=c1[nH]c(CN2CCN(c3ccccc3F)CC2)nc2ccsc12` stands 13.7%; under `O=C(C=Cc1ccco1)NC12CC3CC(CC(C3)C1)C2`, 67.6% (active).

With `CCC(C)(C)NC(=O)c1ccc2c(c1)S(=O)(=O)c1ccccc1C2=O`, the inhibition is 14.8%. In the case of `N#Cc1ccc(CN2CC=C(c3ccc(O)cc3)CC2)c(F)c1`, the inhibition is -43%.

Regarding `CCN1c2ccccc2N(C)[C@]1(C)c1ccccc1`, the inhibition is 68.3% (active).

For `CCc1ccc(C(C)NS(=O)(=O)CC2CCCCC2)cc1` (centres undefined), the inhibition was 24.7%. Next, `N#CC(=CC(Br)=Cc1ccccc1)c1nc(-c2ccccc2)cs1`: 82.4% (active); `CNC(=O)C(C#N)C(=O)CCc1cccc(OC2CCCC2)c1` (centres undefined): 54.1% (active); `Cc1ccc(NS(=O)(=O)c2ccc(C)c(F)c2)c(C(=O)O)c1`: 8.32%. Under `COCC(C)Nc1ncnc2c1c(-c1ccccc1)cn2-c1ccc(F)cc1` (centres undefined) stands 72.1% (active); under `O=c1cc(O)c2sc3nc(C4CC4)cc(C(F)(F)F)c3c2[nH]1`, 38.2%; under `CC(C)Cn1c(CN(C)Cc2ncc[nH]2)nc2ccccc21`, 29.8%.

In the case of `Cc1cc(OCC(=O)Nc2ncn[nH]2)c(C)cc1Br`, the inhibition is 71.5% (active). Next, `CCOC(=O)C(C)Sc1ncnc2c1nnn2-c1ccc(F)cc1` (centres undefined): 60% (active).

For `N#CC(C#N)=NNc1ccccc1`, the inhibition is -41.6%.
